Several values for one entry are separate records, joined by “and”; a condition that tells them apart may be missing. Equal entries are not always repeated. Inconclusive results are not listed. Some compounds were tested as several samples or in several runs, with calls that do not always agree. Activity calls are given as the source filed them. Unless noted, calls come from the whole dose curve.
How the values were obtained:
[1] = qHTS assay to identify small molecule antagonists of the sonic hedgehog signaling (Shh) pathway (AID 1259369); note: nearly all actives have a fitted effect of over 45% in size; note: potency is the fitted concentration of half-maximal effect
How it was run: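 NIH/3T3-derived Gli1-Luc reporter cells plated 4 h, dosed with compound, then stimulated with conditioned medium for 24 h at 37 C. Firefly luciferase luminescence read after 30 min with detection reagent at room temperature.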

[2] = qHTS assay to identify small molecule agonists of the androgen receptor (AR) signaling pathway in the presence of an antagonist - cell viability counter screen (AID 1259379; active = well fitted curve in the direction sought with a large enough effect in the repeat runs; an effect the other way counts as inactive or inconclusive; note: nearly all actives have a fitted effect of over 25% in size; note: potency is the fitted concentration of half-maximal effect;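 for activity change, negative = cytotoxicity: MDA-kb2 human breast cancer cells carrying an MMTV luciferase reporter; series mostly up to about 92 µM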)
How it was run: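 MDA-kb2 cells (MMTV-luciferase, AR/GR), 3,000/well, 5 h attachment, then 3.0 µM nilutamide (final) and compounds at 15 concentrations. Viability by CellTiter-Fluor fluorescence after 16 h at 37 °C, 0% CO2, in the reporter wells.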

[3] = qHTS assay to identify small molecule agonists of the estrogen receptor beta (ER-beta) signaling pathway - cell viability counter screen (AID 1259380; active = well fitted curve in the direction sought with a large enough effect in the repeat runs; an effect the other way counts as inactive or inconclusive; note: nearly all actives have a fitted effect of over 30% in size; note: potency is the fitted concentration of half-maximal effect)
How it was run: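 ER-beta-UAS-bla HEK293T cells in medium with 2% charcoal-stripped FBS, pre-incubated 6 hr, then treated 16 hr at 37C. Cytotoxicity read in the same wells by CellTiter-Glo luminescence after 30 min at room temperature.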

[4] = molecular target: Androgen receptor (Homo sapiens) (UniProt P10275); assay: qHTS assay to identify small molecule agonists of the androgen receptor (AR) signaling pathway in the presence of an antagonist (AID 1259381); note: nearly all actives have a fitted effect of over 15% in size; note: potency is the fitted concentration of half-maximal effect
Chain of Androgen receptor (Homo sapiens) (P10275 whole entry, looked up): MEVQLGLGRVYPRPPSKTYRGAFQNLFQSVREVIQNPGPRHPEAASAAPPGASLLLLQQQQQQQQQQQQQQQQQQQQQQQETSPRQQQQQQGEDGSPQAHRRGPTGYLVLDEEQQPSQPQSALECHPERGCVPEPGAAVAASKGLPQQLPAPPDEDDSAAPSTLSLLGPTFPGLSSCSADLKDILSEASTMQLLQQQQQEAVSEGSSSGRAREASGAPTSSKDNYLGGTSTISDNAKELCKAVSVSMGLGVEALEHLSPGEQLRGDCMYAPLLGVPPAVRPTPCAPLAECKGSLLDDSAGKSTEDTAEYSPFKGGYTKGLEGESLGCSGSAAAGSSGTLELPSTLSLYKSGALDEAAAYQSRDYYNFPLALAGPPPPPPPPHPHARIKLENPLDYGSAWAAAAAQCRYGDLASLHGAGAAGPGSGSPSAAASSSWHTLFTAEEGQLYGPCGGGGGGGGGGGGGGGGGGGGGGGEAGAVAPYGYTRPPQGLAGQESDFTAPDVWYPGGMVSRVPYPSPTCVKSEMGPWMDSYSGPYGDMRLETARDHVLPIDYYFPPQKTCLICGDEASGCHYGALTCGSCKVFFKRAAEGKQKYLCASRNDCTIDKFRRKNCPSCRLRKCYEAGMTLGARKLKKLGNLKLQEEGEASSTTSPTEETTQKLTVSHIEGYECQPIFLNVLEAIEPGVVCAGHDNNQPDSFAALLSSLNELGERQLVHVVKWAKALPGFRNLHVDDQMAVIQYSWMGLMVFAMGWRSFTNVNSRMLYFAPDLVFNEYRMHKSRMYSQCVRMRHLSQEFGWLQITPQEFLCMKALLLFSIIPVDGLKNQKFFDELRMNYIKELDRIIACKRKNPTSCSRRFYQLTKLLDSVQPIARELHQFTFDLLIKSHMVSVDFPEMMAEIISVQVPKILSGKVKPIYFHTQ
How it was run: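 MDA-kb2 cells carrying MMTV-luciferase (AR/GR responsive), 3,000 cells/well, co-treated with 3.0 uM nilutamide final. Compounds at 15 concentrations, 16 hr at 37C without CO2. Luciferase luminescence read after 30 min with ONE-Glo.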

[5] = qHTS assay to identify small molecule antagonists of the estrogen receptor beta (ER-beta) signaling pathway - cell viability counter screen (AID 1259382; active = well fitted curve in the direction sought with a large enough effect in the repeat runs; an effect the other way counts as inactive or inconclusive; note: nearly all actives have a fitted effect of over 55% in size; note: potency is the fitted concentration of half-maximal effect;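 for activity change, negative = cytotoxicity: HEK293T cells carrying ER-beta-UAS-bla reporter stimulated with estradiol; series mostly up to about 92 µM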)
How it was run: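 ER-beta-UAS-bla HEK293T cells in 2% charcoal-stripped FBS medium, treated with compound plus 1 nM 17-beta-estradiol for 16 h at 37C. Viability read by CellTiter-Glo luminescence after 30 min at room temperature in the same wells.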

[6] = molecular target: Estrogen receptor (Homo sapiens) (UniProt P03372); assay: qHTS assay to identify small molecule agonists of the estrogen receptor alpha (ER-alpha) signaling pathway in the presence of an antagonist (AID 1259383); note: nearly all actives have a fitted effect of over 15% in size; note: potency is the fitted concentration of half-maximal effect
Chain of Estrogen receptor (Homo sapiens) (P03372 whole entry, looked up): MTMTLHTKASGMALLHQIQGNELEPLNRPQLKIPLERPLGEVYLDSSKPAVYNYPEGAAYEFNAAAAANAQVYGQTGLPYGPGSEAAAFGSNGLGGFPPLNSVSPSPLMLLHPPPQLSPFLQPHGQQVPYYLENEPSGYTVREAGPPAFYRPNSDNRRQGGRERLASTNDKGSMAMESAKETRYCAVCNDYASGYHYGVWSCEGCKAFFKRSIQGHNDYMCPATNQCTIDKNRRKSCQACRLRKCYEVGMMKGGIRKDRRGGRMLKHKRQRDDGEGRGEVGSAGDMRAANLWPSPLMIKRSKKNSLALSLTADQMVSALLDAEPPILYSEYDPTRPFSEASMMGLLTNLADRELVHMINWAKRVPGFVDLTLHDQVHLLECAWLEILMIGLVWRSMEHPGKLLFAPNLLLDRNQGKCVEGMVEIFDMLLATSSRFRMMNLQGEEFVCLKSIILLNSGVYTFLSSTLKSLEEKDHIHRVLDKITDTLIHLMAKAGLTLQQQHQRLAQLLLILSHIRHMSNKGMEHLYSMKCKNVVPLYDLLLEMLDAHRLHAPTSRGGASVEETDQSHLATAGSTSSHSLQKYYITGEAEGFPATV
How it was run: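 VM7Luc4E2 cells express endogenous full-length ER-alpha with an ERE-luciferase reporter and were hormone-deprived for 5 days. Compounds at 15 concentrations were added with 10.0nM ICI-182,780 for 22hr at 37C. Luminescence was read with ONE-Glo.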

[7] = qHTS assay to identify small molecule agonists or antagonists of the thyroid stimulating hormone receptor (TSHR) signaling pathway - wild type cell line counter screen (AID 1259384)
How it was run: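 Wild-type HEK293 cells were plated 18 h at 37 C/5% CO2, pin-dosed with compound plus Ro20-1724 medium, held 30 min at room temperature, then given cAMP-d2 and anti-cAMP-cryptate; fluorescence was read after 1 h. Fifteen concentrations, triplicate.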

[8] = molecular target: Thyrotropin receptor (Homo sapiens) (UniProt P16473); assay: qHTS assay to identify small molecule antagonists of the thyroid stimulating hormone receptor (TSHR) signaling pathway (AID 1259385); note: nearly all actives have a fitted effect of over 20% in size; note: potency is the fitted concentration of half-maximal effect
Chain of Thyrotropin receptor (Homo sapiens) (P16473 whole entry, looked up): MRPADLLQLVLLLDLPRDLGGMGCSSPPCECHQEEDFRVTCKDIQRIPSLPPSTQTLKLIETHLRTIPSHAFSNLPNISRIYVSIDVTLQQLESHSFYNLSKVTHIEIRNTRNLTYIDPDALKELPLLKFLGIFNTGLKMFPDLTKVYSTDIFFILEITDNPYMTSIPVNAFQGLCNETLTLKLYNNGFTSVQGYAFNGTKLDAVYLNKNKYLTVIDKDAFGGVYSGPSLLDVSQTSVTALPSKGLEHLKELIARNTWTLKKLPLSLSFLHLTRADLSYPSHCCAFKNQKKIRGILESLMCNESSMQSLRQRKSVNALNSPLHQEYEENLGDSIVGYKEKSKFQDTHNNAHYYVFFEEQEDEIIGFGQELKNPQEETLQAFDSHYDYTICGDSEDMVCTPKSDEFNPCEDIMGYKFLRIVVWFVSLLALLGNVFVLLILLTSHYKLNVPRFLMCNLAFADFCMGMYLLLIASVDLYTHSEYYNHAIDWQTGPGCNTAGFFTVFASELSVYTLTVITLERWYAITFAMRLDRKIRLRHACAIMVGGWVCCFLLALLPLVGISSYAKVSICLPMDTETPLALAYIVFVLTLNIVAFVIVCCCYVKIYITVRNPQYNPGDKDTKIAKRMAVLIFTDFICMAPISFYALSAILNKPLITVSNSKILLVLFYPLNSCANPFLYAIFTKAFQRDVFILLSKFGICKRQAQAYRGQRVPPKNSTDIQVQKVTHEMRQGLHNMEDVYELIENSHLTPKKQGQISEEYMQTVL
How it was run: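 TSHR-HEK293 cells were plated and held 18 h at 37C/5% CO2, then given compound plus Ro20-1724 and stimulated with TSH at 1.5 ng/mL final. After 30 min at room temperature, cAMP was detected with cAMP-d2/anti-cAMP-cryptate (1 h) by fluorescence.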
% is set by controls: 0 for no effect and ±100 for the full control effect.

O=C1C(Cl)=C(Cl)C(=O)C(Cl)=C1Cl
active: Potency [1] 4.84 µM and 12.2 µM | Potency [3] 60.9 µM and 54.5 µM | Potency [5] 60.9 µM
inactive: Potency [4] | Potency [6]
60.9 µM (active) and inactive: Potency [2]

O=C(O)[C@H](O)[C@@H](O)C(=O)O
inactive: Potency [1] | Potency [2] | Potency [3] | Potency [5] | Potency [6]

O.O.O.O.O.O.O=S(=O)([O-])[O-].[Ni+2]
inactive: Potency [1] | Potency [2] | Potency [3] | Potency [5]

CC(=O)[O][Sn]([c]1ccccc1)([c]1ccccc1)[c]1ccccc1
active: Potency [1] 54.5 nM | Potency [2] 0.77 µM | Potency [3] 0.137 µM | Potency [5] 0.137 µM | Potency [8] 19.3 µM
inactive: Potency [6] | Potency [7]

O=[N+]([O-])c1cc(C(F)(F)F)c(Cl)c([N+](=O)[O-])c1Nc1ncc(C(F)(F)F)cc1Cl
inactive: Potency [6]
active: Potency [1] 3860 nM | Potency [2] 6.11 µM | Potency [3] 6.86 µM | Potency [5] 8.63 µM | Potency [8] 61.1 µM

CC(=O)[O-].CC(=O)[O-].CC(=O)[O-].[Sb+3]
inactive: activity change, negative = inhibition [1] 2.99% [at 3.27 µM] | activity change, negative = cytotoxicity [2] 3.2% [at 3.27 µM] | activity change, negative = cytotoxicity [3] 2.42% [at 3.32 µM] | activity change, negative = cytotoxicity [5] -1.85% [at 3.27 µM]

CC[C@H](C)[C@H]1O[C@]2(C=C[C@@H]1C)C[C@@H]1C[C@@H](C/C=C(\C)[C@@H](O[C@H]3C[C@H](OC)[C@@H](O[C@H]4C[C@H](OC)[C@@H](NC)[C@H](C)O4)[C@H](C)O3)[C@@H](C)/C=C/C=C3\CO[C@@H]4[C@H](O)C(C)=C[C@@H](C(=O)O1)[C@]34O)O2
active: Potency [1] 3060 nM | Potency [2] 19.3 µM | Potency [3] 9.69 µM | Potency [5] 21.7 µM | Potency [8] 27.3 µM
inactive: Potency [6] | Potency [7]

C[C@]12C/C(=C/O)C(=O)C[C@@H]1CC[C@@H]1[C@@H]2CC[C@@]2(C)[C@H]1CC[C@]2(C)O
active: Potency [1] 15500 nM | Potency [3] 49 µM and 26.6 µM | Potency [5] 49 µM | Potency [6] 8.71 µM and 21.1 µM
61.7 µM (active) and inactive: Potency [2]
inactive: Potency [8]

COc1c2c(cc3c1OCO3)CCN(C)C2
inactive: Potency [1] | Potency [2] | Potency [3] | Potency [5] | Potency [6] | Potency [7] | Potency [8]

C=CC(=O)[O][Sn]([CH2]CCC)([CH2]CCC)[CH2]CCC
active: Potency [1] 486 nM | Potency [2] 4.33 µM | Potency [3] 2.43 µM | Potency [5] 3.06 µM | Potency [8] 13.7 µM
inactive: Potency [4] | Potency [6]

CC(=O)O.CC(=O)O.CC(=O)O.CC(=O)O.CC(=O)O.CC(=O)O.CC(=O)O.O.O.[Cr].[Cr].[Cr]
inactive: Potency [1] | Potency [2] | Potency [3] | Potency [5]

[Cl][Hg][c]1ccccc1
active: Potency [1] 24.3 nM | Potency [2] 12.2 µM | Potency [3] 3.44 µM
inactive: Potency [4] | Potency [6]

CC(O)C(=O)[O][Hg][c]1ccccc1 (stereo unspecified)
inactive: Potency [6]
active: Potency [1] 30.6 nM | Potency [2] 6.86 µM | Potency [3] 4.86 µM | Potency [5] 4.33 µM | Potency [8] 54.5 µM

CCOC(=O)CCN(SN(C)C(=O)Oc1cccc2c1OC(C)(C)C2)C(C)C
active: Potency [1] 54500 nM
inactive: Potency [2] | Potency [3] | Potency [5] | Potency [6] | Potency [8]

COC(=O)c1cc(Oc2ccc(Cl)cc2Cl)ccc1[N+](=O)[O-]
inactive: Potency [1] | Potency [2] | Potency [3] | Potency [5] | Potency [6] | Potency [7]

[F][Sn]([c]1ccccc1)([c]1ccccc1)[c]1ccccc1
active: Potency [1] 48.6 nM | Potency [2] 4.33 µM | Potency [3] 1.22 µM | Potency [5] 1.22 µM | Potency [8] 15.4 µM
inactive: Potency [6] | Potency [7]

CC(Cc1ccccc1)N(C)Cc1ccco1 (stereo unspecified)
inactive: Potency [1] | Potency [2] | Potency [3] | Potency [4] | Potency [5] | Potency [6] | Potency [7] | Potency [8]

[O]=[Cr](=[O])([OH])[O][Cr](=[O])(=[O])[OH]
active: Potency [1] 1.95 µM and 2.16 µM | Potency [2] 27.6 µM and 54.4 µM | Potency [3] 24.6 µM and 54.4 µM
inactive: Potency [4] | Potency [6] | Potency [7] | Potency [8]

N#CC(C#N)=NNc1cccc(Cl)c1
inactive: Potency [4] | Potency [6] | Potency [7] | Potency [8]
active: Potency [1] 1090 nM | Potency [2] 1.93 µM | Potency [3] 15.4 µM

O=C(NC(=O)c1c(F)cccc1F)Nc1ccc(Oc2ccc(C(F)(F)F)cc2Cl)cc1F
inactive: Potency [3] | Potency [5] | Potency [7]
active: Potency [1] 6860 nM | Potency [2] 68.6 µM

Clc1cc(Cl)c(-c2cc(Cl)c(Cl)cc2Cl)cc1Cl
inactive: Potency [1] | Potency [2] | Potency [3] | Potency [5] | Potency [7]

CC(=O)[O-].CC(=O)[O-].[Co+2]
inactive: Potency [1] | Potency [2] | Potency [3] | Potency [5]

C=C(C)C(=O)[O][Sn]([CH2]CCC)([CH2]CCC)[CH2]CCC
active: Potency [1] 217 nM | Potency [2] 1.72 µM | Potency [3] 1.37 µM | Potency [5] 1.54 µM | Potency [8] 12.2 µM
inactive: Potency [6] | Potency [7]

C1=CCC=C1
inactive: Potency [1] | Potency [2] | Potency [3] | Potency [5]

[C-]1=CC=CC1.[Cl][Zr+2][Cl].c1cc[cH-]c1
inactive: Potency [1] | Potency [2] | Potency [3] | Potency [5]

Cc1nn(-c2cc(NS(C)(=O)=O)c(Cl)cc2Cl)c(=O)n1C(F)F
inactive: Potency [1] | Potency [2] | Potency [3] | Potency [4] | Potency [5] | Potency [7] | Potency [8]

O.O.O.O.O.O.O.O=S(=O)([O-])[O-].[Co+2]
inactive: Potency [1] | Potency [2] | Potency [3] | Potency [5]

ClC1=C(Cl)[C@]2(Cl)[C@H]3[C@H]([C@@H]4C=C[C@H]3C4)[C@@]1(Cl)C2(Cl)Cl
active: Potency [3] 61.1 µM
inactive: Potency [1] | Potency [2] | Potency [5] | Potency [6] | Potency [7] | Potency [8]

C=CCBr
inactive: Potency [1] | Potency [2] | Potency [3] | Potency [5] | Potency [6] | Potency [8]

CNN
inactive: Potency [1] | Potency [2] | Potency [3] | Potency [5]

Nc1c(Cl)c(Cl)c(Cl)c(Cl)c1Cl
inactive: Potency [1] | Potency [2] | Potency [3] | Potency [5] | Potency [7] | Potency [8]
active: Potency [4] 54.5 µM

Nc1ccc(Cl)cc1C(=O)c1ccccc1F
inactive: Potency [1] | Potency [2] | Potency [3] | Potency [4] | Potency [5] | Potency [6] | Potency [8]

Source: PubChem BioAssay (Tox21)
